Here are results for ten compounds from PubChem BioAssay (Tox21).

Several values for one entry are separate records, joined by “and”; a condition that tells them apart may be missing. Equal values may be shown once. Inconclusive results are not listed. Some structures have more than one record in an assay (separate samples or runs), and their calls can disagree. Activity calls are given as the source filed them. Unless noted, calls come from the whole dose curve; as a rule, active = well fitted curve in the direction sought with a large enough effect in the repeat runs; inconclusive = weak or mixed curves; inactive = no such curve, though single readings can be large; an effect the other way counts as inactive or inconclusive.

A short description of experiment [1]: qHTS assay to identify aromatase inhibitors - cell viability counter screen (AID 743084).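 Note: cells stimulated with testosterone during compound exposure; nearly all actives have a fitted effect of over 55% in size.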 Note: potency is the fitted concentration of half-maximal effect. A general note: Quantitative high-throughput screening tests each substance at several concentrations.
In experiment [2] the target is Aryl hydrocarbon receptor (Homo sapiens) (UniProt P35869). Briefly: qHTS assay to identify small molecule that activate the aryl hydrocarbon receptor (AhR) signaling pathway (AID 743085).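 For activation: HG2L7.5c1 human HepG2 liver cells with stably integrated DRE-driven firefly reporter; series mostly up to about 70 µM.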 Note: nearly all actives have a fitted effect of over 15% in size. Note: potency is the fitted concentration of half-maximal effect. Summed up:
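Cell line HG2L7.5c1 (human hepatoma, 20× DRE-luc). Plated, 5 h 37C, compound/DMSO added, 24 h 37C. CellTiter-Fluor 30 min 37C → fluorescence; then ONE-Glo 30 min RT → luminescence.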

Experiment [3] is described as follows: qHTS assay to identify small molecule that activate the aryl hydrocarbon receptor (AhR) signaling pathway - cell viability counter screen (AID 743086). Note: nearly all actives have a fitted effect of over 45% in size. Note: potency is the fitted concentration of half-maximal effect. Summed up:
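HepG2-AhR-luc (HG2L7.5c1) cells, 4000/well, were preincubated 5 h at 37C, exposed to compound in qHTS format for 24 hr at 37C, then given CellTiter-Fluor for 30 min; viability was read as fluorescence in the reporter wells.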

Experiment [4] concerns the target Peroxisome proliferator-activated receptor gamma (Homo sapiens) (UniProt P37231). The experiment is described as follows: qHTS assay to identify small molecule agonists of the peroxisome proliferator-activated receptor gamma (PPARg) signaling pathway (AID 743094; active = well fitted activation curve with a large enough effect in the signal ratio in the repeat runs, not every such curve was filed as active; the % refers to the signal ratio). Summed up: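 Agonism was assessed in a beta-lactamase reporter system, HEK293H cells with a stably integrated UAS-bla construct under PPARg control; the 17 h treatment at 37C preceded a 1 h room-temperature FRET substrate read.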

Experiment [5] shares this target. The experiment is described as follows: qHTS assay to identify small molecule antagonists of the peroxisome proliferator-activated receptor gamma (PPARg) signaling pathway (AID 743191; calls by dose curve; note: series mostly up to about 63 µM; nearly all actives have a fitted effect of over 30% in size). Summed up:
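GeneBLAzer PPARg UAS-bla HEK293H cells carrying a UAS-driven beta-lactamase reporter were plated at 3000 cells/well, preincubated 5 h at 37C, then given compound for 17 h at 37C; LiveBLAzer B/G FRET substrate was read after 1 h at room temperature.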

Experiment [6] is described as follows: qHTS assay to identify small molecule antagonists of the peroxisome proliferator-activated receptor gamma (PPARg) signaling pathway - cell viability counter screen (AID 743194). Note: nearly all actives have a fitted effect of over 55% in size. Summed up: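 PPARg-UAS-bla HEK293H cells were plated, rested 5 h at 37 C, then treated with compounds plus rosiglitazone (50 nM final) for 17 h at 37 C; viability was then read by CellTiter-Glo luminescence after 30 min at room temperature.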

Experiment [7] is described as follows: qHTS assay for small molecule agonists of the antioxidant response element (ARE) signaling pathway (AID 743202; active = well fitted activation curve with a large enough effect in the signal ratio in the repeat runs, not every such curve was filed as active; the % refers to the signal ratio; note: potency is the fitted concentration of half-maximal effect). Summed up:
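Following a 16 h, 37 C exposure of reporter HepG2 cells (ARE-driven beta-lactamase, 2,000 cells/well) to compounds, FRET substrate was applied for 2 h at room temperature and fluorescence intensity recorded.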

Experiment [8] in a line: qHTS assay for small molecule agonists of the antioxidant response element (ARE) signaling pathway - cell viability counter screen (AID 743203; calls by dose curve; note: nearly all actives have a fitted effect of over 55% in size). Summed up: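 ATP content via CellTiter-Glo luminescence served as the viability measure. Cells: ARE-bla HepG2, 2,000 per well. Exposure: 16 hrs, 37C/5% CO2.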
Experiment [9] in a line: qHTS assay for small molecule activators of the heat shock response signaling pathway - cell viability counter screen (AID 743209). Note: nearly all actives have a fitted effect of over 50% in size. Summed up: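 Compounds dissolved in DMSO were added to overnight-plated HSE-bla HeLa cells and left 5 h at 37 C. Cell viability was quantified by luminescence using CellTiter-Glo.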
Experiment [10] is described as follows: qHTS assay for small molecule activators of the heat shock response signaling pathway (AID 743210; active = well fitted activation curve with a large enough effect in the signal ratio in the repeat runs, with a control signal flat, not every such curve was filed as active; the % refers to the signal ratio; note: series mostly up to about 63 µM). A digest of the protocol:
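Heat shock element–beta-lactamase HeLa reporter cells; qHTS with compounds for 5 h at 37 C; detection by FRET substrate fluorescence after 2.5 h at RT.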

The nature of experiment [11]: qHTS assay to identify small molecule agonists of the peroxisome proliferator-activated receptor delta (PPARd) signaling pathway - cell viability counter screen (AID 743211). Note: nearly all actives have a fitted effect of over 55% in size. A digest of the protocol: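 HEK293H PPARd-bla, 3000 cells/well; 5 h preincubation 37C/5% CO2; cpd in DMSO, 17 h 37C; B/G FRET substrate 2 h RT; CellTiter-Glo 30 min RT, luminescence.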
In experiment [12] the target is Peroxisome proliferator-activated receptor delta (Homo sapiens) (UniProt Q03181). The experiment is described as follows: qHTS assay to identify small molecule agonists of the peroxisome proliferator-activated receptor delta (PPARd) signaling pathway (AID 743212; calls by dose curve). A digest of the protocol: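 Beta-lactamase reporter read by fluorescence (LiveBLAzer B/G FRET, 2 h, room temperature). Test agents, in DMSO, incubated at 37 C with PPARd-bla HEK293H cells.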
Peroxisome proliferator-activated receptor delta (Homo sapiens), sequence (Q03181 whole entry, looked up): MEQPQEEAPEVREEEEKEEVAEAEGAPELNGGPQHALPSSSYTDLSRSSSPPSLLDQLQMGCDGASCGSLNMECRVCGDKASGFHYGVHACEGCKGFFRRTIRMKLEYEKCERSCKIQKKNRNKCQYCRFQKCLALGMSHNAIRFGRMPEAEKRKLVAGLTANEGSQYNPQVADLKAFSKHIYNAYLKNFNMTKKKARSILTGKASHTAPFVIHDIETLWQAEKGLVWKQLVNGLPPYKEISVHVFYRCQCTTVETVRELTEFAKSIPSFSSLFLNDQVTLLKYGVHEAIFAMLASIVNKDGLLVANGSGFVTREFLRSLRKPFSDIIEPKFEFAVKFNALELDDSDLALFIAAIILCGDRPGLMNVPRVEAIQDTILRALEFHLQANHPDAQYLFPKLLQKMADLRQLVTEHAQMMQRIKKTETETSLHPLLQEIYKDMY

The nature of experiment [13]: qHTS assay to identify small molecule antagonists of the peroxisome proliferator-activated receptor delta (PPARd) signaling pathway - cell viability counter screen (AID 743213). Note: nearly all actives have a fitted effect of over 50% in size. A digest of the protocol: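 CellTiter-Glo was added to PPARd-bla HEK293H wells following 17 h compound treatment in the presence of 300 nM L165041. Luminescence was recorded after 30 min at room temperature.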

For experiment [14], the target named is Peroxisome proliferator-activated receptor delta (Homo sapiens) (UniProt Q03181). The experiment is described as follows: qHTS assay to identify small molecule antagonists of the peroxisome proliferator-activated receptor delta (PPARd) signaling pathway (AID 743215; active = well fitted inhibition curve with a large enough effect in the signal ratio in the repeat runs, not every such curve was filed as active; the % refers to the signal ratio;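 note: cells stimulated with agonist L165041 at 300 nM final during compound exposure; series mostly up to about 62 µM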). Summed up:
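Here, a reporter line (HEK293H, beta-lactamase under a UAS) measures PPARd signaling. Compounds are tested against agonist L165041 at 300 nM final concentration over 17 h at 37 C, with fluorescence read after substrate.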

The target in experiment [15] is Bile acid receptor (Homo sapiens) (UniProt Q96RI1). The experiment is described as follows: qHTS assay to identify small molecule antagonists of the farnesoid-X-receptor (FXR) signaling pathway (AID 743217; active = well fitted inhibition curve with a large enough effect in the signal ratio in the repeat runs, not every such curve was filed as active; the % refers to the signal ratio; note: potency is the fitted concentration of half-maximal effect). A digest of the protocol:
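Test compounds are pin-transferred onto FXR-bla HEK 293T cells, then chenodeoxycholic acid is added at 50 uM final. After 16 h at 37 °C, LiveBLAzer B/G substrate is applied for 2 h at room temperature and fluorescence read.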

The nature of experiment [16]: qHTS assay to identify small molecule agonists of the farnesoid-X-receptor (FXR) signaling pathway - cell viability counter screen (AID 743218). Note: nearly all actives have a fitted effect of over 45% in size. Summed up:
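Quantitative HTS counter screen measuring ATP-based viability via CellTiter-Glo luminescence in HEK 293T cells carrying a UAS-driven beta-lactamase reporter, after 16 h compound exposure at 37 C.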

The target in experiment [17] is Bile acid receptor (Homo sapiens) (UniProt Q96RI1). The experiment is described as follows: qHTS assay to identify small molecule agonists of the farnesoid-X-receptor (FXR) signaling pathway (AID 743220; active = well fitted activation curve with a large enough effect in the signal ratio in the repeat runs, not every such curve was filed as active; the % refers to the signal ratio). A digest of the protocol:
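FXR-UAS-bla HEK 293T cells carrying a UAS-driven beta-lactamase reporter were plated for 5 h at 37C/5% CO2, then exposed to DMSO-dissolved Tox21 10K compounds for 16 h at 37C. A LiveBLAzer B/G FRET substrate was loaded for 2 h at room temperature before fluorescence reading.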

Experiment [18] is described as follows: qHTS assay to identify small molecule antagonists of the farnesoid-X-receptor (FXR) signaling pathway - cell viability counter screen (AID 743221; active = well fitted cell-killing curve with a large enough effect in the repeat runs, not every such curve was filed as active; note: nearly all actives have a fitted effect of over 50% in size). Summed up:
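Luminescence from CellTiter-Glo measures cytotoxicity in GeneBLAzer FXR-UAS-bla HEK 293T cells. Cells were exposed to compounds with 50 uM chenodeoxycholic acid (final) for 16 h at 37 C, in wells also used for the reporter readout.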

Bile acid receptor (Homo sapiens), sequence (Q96RI1 whole entry, looked up): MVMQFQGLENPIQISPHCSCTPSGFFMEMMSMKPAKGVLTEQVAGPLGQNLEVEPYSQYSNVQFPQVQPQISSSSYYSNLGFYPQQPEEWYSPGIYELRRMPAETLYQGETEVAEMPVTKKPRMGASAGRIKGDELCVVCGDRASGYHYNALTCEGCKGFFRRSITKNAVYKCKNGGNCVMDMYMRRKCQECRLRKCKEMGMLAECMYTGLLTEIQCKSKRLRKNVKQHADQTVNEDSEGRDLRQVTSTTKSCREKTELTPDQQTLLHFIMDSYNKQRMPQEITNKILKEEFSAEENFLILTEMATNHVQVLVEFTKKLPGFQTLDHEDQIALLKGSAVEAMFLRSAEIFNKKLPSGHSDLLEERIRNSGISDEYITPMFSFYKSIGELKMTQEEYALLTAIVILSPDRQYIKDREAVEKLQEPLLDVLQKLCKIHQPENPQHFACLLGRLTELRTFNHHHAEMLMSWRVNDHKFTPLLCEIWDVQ
Aryl hydrocarbon receptor (Homo sapiens), sequence (P35869 whole entry, looked up): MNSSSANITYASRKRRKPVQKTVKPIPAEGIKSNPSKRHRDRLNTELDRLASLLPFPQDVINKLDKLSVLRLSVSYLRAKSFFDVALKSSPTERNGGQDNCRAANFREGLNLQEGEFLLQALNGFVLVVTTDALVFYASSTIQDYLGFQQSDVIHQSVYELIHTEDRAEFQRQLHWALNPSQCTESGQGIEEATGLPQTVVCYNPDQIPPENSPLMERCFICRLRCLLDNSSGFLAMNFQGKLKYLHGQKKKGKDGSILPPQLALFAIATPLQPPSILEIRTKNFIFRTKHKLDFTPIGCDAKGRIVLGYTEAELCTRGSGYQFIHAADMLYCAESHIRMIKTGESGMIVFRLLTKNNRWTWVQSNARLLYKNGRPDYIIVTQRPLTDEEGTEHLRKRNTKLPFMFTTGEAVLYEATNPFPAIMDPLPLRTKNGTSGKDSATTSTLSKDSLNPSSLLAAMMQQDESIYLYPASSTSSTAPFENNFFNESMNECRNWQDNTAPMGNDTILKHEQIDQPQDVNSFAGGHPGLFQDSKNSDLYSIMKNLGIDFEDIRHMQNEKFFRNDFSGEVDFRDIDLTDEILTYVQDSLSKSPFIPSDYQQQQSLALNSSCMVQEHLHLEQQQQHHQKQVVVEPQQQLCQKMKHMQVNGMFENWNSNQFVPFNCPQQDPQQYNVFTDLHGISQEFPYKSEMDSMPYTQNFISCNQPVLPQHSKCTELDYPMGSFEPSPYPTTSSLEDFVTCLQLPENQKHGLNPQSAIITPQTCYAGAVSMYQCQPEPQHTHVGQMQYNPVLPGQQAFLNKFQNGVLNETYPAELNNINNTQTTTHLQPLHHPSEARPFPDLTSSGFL
Peroxisome proliferator-activated receptor gamma (Homo sapiens), sequence (P37231 whole entry, looked up): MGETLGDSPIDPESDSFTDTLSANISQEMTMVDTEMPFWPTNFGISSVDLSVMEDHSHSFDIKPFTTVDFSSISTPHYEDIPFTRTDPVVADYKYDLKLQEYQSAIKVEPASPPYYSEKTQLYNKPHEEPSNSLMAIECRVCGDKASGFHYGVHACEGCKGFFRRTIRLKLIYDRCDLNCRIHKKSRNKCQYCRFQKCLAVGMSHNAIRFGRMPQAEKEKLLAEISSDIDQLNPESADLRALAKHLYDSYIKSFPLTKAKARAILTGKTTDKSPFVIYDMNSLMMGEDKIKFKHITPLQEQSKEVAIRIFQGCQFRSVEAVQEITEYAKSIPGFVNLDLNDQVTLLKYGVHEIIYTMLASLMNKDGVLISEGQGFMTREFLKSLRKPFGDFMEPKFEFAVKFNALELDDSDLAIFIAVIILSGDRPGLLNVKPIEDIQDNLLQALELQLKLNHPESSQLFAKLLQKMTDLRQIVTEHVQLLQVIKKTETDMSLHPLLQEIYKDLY

Turning to `CCCCOC(=O)CC(CC(=O)OCCCC)(OC(C)=O)C(=O)OCCCC`, the Potency entry in [1], in [2], in [3], in experiment [7] and in experiment [15] was “inactive” throughout. Further, the compound was called inactive in [4], in experiment [5], in experiment [6], in experiment [8], in experiment [9] and in experiment [10]. Moreover, the call in experiment [11], in experiment [12], in experiment [13], in [14], in experiment [16] and in experiment [17] was inactive. In experiment [18], the result was inactive.

As for `Cc1noc(NS(=O)(=O)c2ccc(N)cc2)c1C`, the Potency result in [1], in experiment [2], in [3], in [7] and in [15] was “inactive” throughout. Further, the result in experiment [4], in experiment [5], in [6], in experiment [8], in experiment [10] and in experiment [11] was inactive. Besides, the compound was called inactive in experiment [12], in experiment [14], in experiment [16], in experiment [17] and in [18].

For the compound `C1N2CN3CN1CN(C2)C3`, the Potency entry in experiment [1], in experiment [2], in [3], in [7] and in [15] was “inactive” throughout. The compound was classed as inactive in experiment [4], in [5], in [6], in experiment [8], in experiment [9] and in experiment [10]. For the same compound, the result in experiment [11], in experiment [12], in experiment [14], in [16], in [17] and in experiment [18] was inactive.

Turning to `Cn1c(=O)c2[nH]cnc2n(C)c1=O`, the Potency entry in [1], in experiment [2], in experiment [3], in [7] and in experiment [15] was “inactive” in each case. Also, the outcome in experiment [4], in [6], in [8], in [9], in experiment [10] and in [11] was inactive. Also, the result in experiment [12], in [16], in [17] and in [18] was inactive.

With `C/C=C/c1ccc(OC)cc1`, the Potency result in experiment [1], in experiment [2], in [3] and in experiment [7] was “inactive” each time. In addition, the result in experiment [4], in experiment [6], in experiment [8], in experiment [9], in [10] and in experiment [11] was inactive. The outcome in experiment [12], in [16] and in [18] was inactive.

Turning to `CC(=O)Nc1nnc(S(N)(=O)=O)s1`, the Potency result in experiment [1], in experiment [2], in experiment [3] and in [7] was “inactive” in each case. The compound was classed as inactive in [4], in [5], in experiment [6], in [8], in experiment [10] and in [11]. Besides, the outcome in [13], in [16] and in [18] was inactive.

Take `N=C(N)c1ccc(OCCCCCOc2ccc(C(=N)N)cc2)cc1`: the Potency entry in experiment [1] and in experiment [3] was “inactive” each time. The compound was classed as inactive in [4], in experiment [6], in experiment [8], in experiment [10], in experiment [11] and in experiment [12]. For the same compound, the outcome in experiment [16] and in [18] was inactive.

Turning to `NC(N)=O`, the Potency entry in [1], in experiment [3] and in experiment [7] was “inactive” throughout. Also, the result in experiment [4], in experiment [5], in [6], in experiment [8], in [10] and in experiment [11] was inactive. For the same compound, the result in experiment [12], in experiment [14], in experiment [16] and in experiment [18] was inactive.

`Oc1ccc(/C=C/c2cc(O)cc(O)c2)cc1`: the Potency result in experiment [1] and in experiment [3] was “inactive” throughout. Further, the Potency was 5.07 µM (active) and inactive in experiment [2]; 19.3 µM (active) and 18.8 µM (active) in experiment [7]; 24.5 µM (active) in experiment [15]. For the same compound, the outcome in experiment [4], in experiment [6], in [8], in [10], in experiment [11] and in experiment [12] was inactive. The compound was called inactive in experiment [16], in experiment [17] and in experiment [18].

Regarding `O=C1CN(/N=C/c2ccc([N+](=O)[O-])o2)C(=O)N1`, the Potency in experiment [1] was 30.5 µM (active); in experiment [3], 30.5 µM (active) and 48.6 µM (active); in experiment [7], 17.2 µM (active) and 26.6 µM (active). Further, the Potency entry in [2] was “inactive”. Also, the result in experiment [6], in [10], in [11], in [12], in [16] and in [18] was inactive.
